# Records with an inconclusive call do not appear. Entries that show only a call come without a potency. Activity calls are given as the source filed them. Calls follow the shape of the dose curve; as a rule, active = well fitted inhibition curve with a large enough effect; inconclusive = small, poorly fitted or top-dose-only effect; inactive = flat fitted curve, though single readings scatter.
# System: Zika virus NS2B-NS3 protease
# Assay: Primary screen GU AMC qHTS for Zika virus inhibitors (AID 1347154); also: nearly all actives have a fitted effect of over 70% in size
# Conditions: Zika NS2B-NS3 unlinked protease, AMC fluorogenic substrate; series mostly up to 54.1 µM
# Outline: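 Unlinked Zika NS2B hydrophilic domain–NS3 protease complex at 25 nM in 10 mM Tris-HCl pH 8.0, 0.01% Tween 20, with an AMC peptide substrate. Fluorescence change (340/450 nm) over 15 min at room temperature, normalized to controls, fitted to 4-parameter Hill.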
row,SMILES,Potency
1,N#CCC(=O)NN,inactive
2,CCOCCn1c(N2CCCN(C)CC2)nc2ccccc21,inactive
3,CCN(CC)CCNc1ccc(CO)c2sc3ccccc3c(=O)c12,inactive
4,C#C[C@]1(O)CC[C@H]2[C@@H]3[C@H](C)CC4=C(CCC(=O)C4)[C@H]3CC[C@@]21C,inactive
5,CN1CCN(C2=Nc3ccccc3Sc3ccc(Cl)cc32)CC1,inactive
6,NC(=O)C1(N2CCCCC2)CCN(CCCC(=O)c2ccc(F)cc2)CC1,inactive
7,c1ccc(CC2=NCCN2)cc1,inactive
8,CC(C)CCCC(C)N (centres undefined),inactive
9,CC(=O)Nc1ccc(CC(=O)O)cc1,inactive
10,COc1ccc(CCN(C)CCCN2CCc3cc(OC)c(OC)cc3CC2=O)cc1OC,inactive
11,O=C(NC1CCN(CCc2c[nH]c3ccccc23)CC1)c1ccccc1,inactive
12,COc1ccc(S(=O)(=O)N2c3ccc(Cl)cc3[C@@](O)(c3ccccc3Cl)[C@H]2C(=O)N2CCC[C@@H]2C(N)=O)cc1OC,inactive
13,Cc1cccc(C)c1NC(=O)c1ccccc1C(=O)O,inactive
14,Cc1nc(-c2ccc(Cl)cc2)oc1COC(C)(C)C(=O)O,inactive
15,O=C(O)C(Cc1cc(I)c(O)c(I)c1)c1ccccc1 (centres undefined),inactive
16,CC(=O)Nc1ccc(S(=O)(=O)Nc2ccc([N+](=O)[O-])cc2)cc1,inactive
17,CNCCc1ccccn1,inactive
18,CO[C@]12C[C@@H](COC(=O)c3cncc(Br)c3)CN(C)[C@@H]1Cc1cn(C)c3cccc2c13,inactive
19,Cc1ccccc1OCC(O)CO (centres undefined),inactive
20,CCOC(=O)C(C#N)=C(c1ccccc1)c1ccccc1,inactive

row,SMILES,Potency
1,CCCCCCCCNC(C)C(O)c1ccc(SC(C)C)cc1 (centres undefined),inactive
2,CCN(CC)CCNC(=O)c1cc(Br)c(N)cc1OC,inactive
3,CCc1ccc(C(=O)C(C)CN2CCCCC2)cc1 (centres undefined),inactive
4,Nc1nc(Cl)nc2c1ncn2[C@@H]1O[C@H](CO)[C@@H](O)[C@@H]1F,inactive
5,Cc1ccc(O)c([C@H](CCN(C(C)C)C(C)C)c2ccccc2)c1,inactive
6,OC(C#CCN1CCCC1)(c1ccccc1)c1ccccc1,inactive
7,O=C1OC2(c3ccccc31)c1cc(Br)c(O)c(Br)c1Oc1c2cc(Br)c(O)c1Br,inactive
8,CC(C)(C)CC(C)(C)c1ccc(O)c(-n2nc3ccccc3n2)c1,inactive
9,CC(=O)NO,inactive
10,Nc1ccc(S(=O)(=O)Nc2cnc3ccccc3n2)cc1,inactive
11,CC(=O)OCC(=O)[C@H]1CC[C@H]2[C@@H]3CCC4=CC(=O)CC[C@]4(C)[C@H]3CC[C@]12C,inactive
12,NCCNC(=O)c1ccc(Cl)cn1,inactive
13,C[N+]1(C)CCC(=C(c2ccccc2)c2ccccc2)CC1,inactive
14,O=C(O)P(=O)(O)O,inactive
15,CCNC(=O)/C=C/c1cccc(Br)c1,inactive
16,CCCCC(CC)COC(=O)c1ccc(N(C)C)cc1 (centres undefined),inactive
17,CNCCCCOc1ccccc1Cc1ccccc1,inactive
18,OC[C@H]1O[C@@H]2O[C@H]3[C@H](O)[C@@H](O)[C@@H](O[C@H]4[C@H](O)[C@@H](O)[C@@H](O[C@H]5[C@H](O)[C@@H](O)[C@@H](O[C@H]6[C@H](O)[C@@H](O)[C@@H](O[C@H]7[C@H](O)[C@@H](O)[C@@H](O[C@H]8[C@H](O)[C@@H](O)[C@@H](O[C@H]1[C@H](O)[C@H]2O)O[C@@H]8CO)O[C@@H]7CO)O[C@@H]6CO)O[C@@H]5CO)O[C@@H]4CO)O[C@@H]3CO,inactive
19,CC1=C(C(=O)O)N2C(=O)[C@@H](NC(=O)[C@H](N)c3ccccc3)[C@H]2SC1,inactive

# — PubChem BioAssay (NCATS)
